The results in this text go back to PubChem BioAssay (Tox21).

SMILES strings stand for the structures. Records with an inconclusive call do not appear. Activity calls are given as the source filed them. The call rests on the fitted dose curve; in most records, active means well fitted cell-killing curve with a large enough effect in the repeat runs; inconclusive means weak or mixed curves, or effect the other way; inactive means flat fitted curve, though single readings scatter.
On the % scale 0 is the no-effect control and ±100 the full control effect; potency means the concentration at half of the fitted maximal effect.

This test is described as follows: cAMP Responsive Elements (CRE) small molecule agonists, cell-based qHTS assay: qHTS cell viability counter screen (AID 2060914).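 Further: viability read after 3 h of compound exposure; nearly all actives have a fitted effect of over 50% in size.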 The note with it: CRE-bla HEK293T viability, CellTiter-Glo luminescence, 5 h; series mostly up to 92.4 µM; activity change, negative = cytotoxicity: at the top concentration. The source says: National Center for Advancing Translational Sciences [NCATS]
Division of Preclinical Innovation [DPI]
U.S. Environmental Protection Agency [EPA]
National Institutes of Environmental Health Sciences [NIEHS]
National Toxicology Program [NTP]
U.S. Food and Drug Administration [FDA]
CREB (cyclic-AMP Responsive Element Binding Protein) is a cellular transcription factor. It binds to certain DNA sequences called cAMP Responsive Elements (CRE) and regulates the transcription of the genes. […] This cell line can be used to find agonists/antagonists of the cyclic AMP signaling pathway. The activation of the report gene under culture conditions can be detected by fluorescence intensity. This cell line has been used to screen the Tox21 10K compound library to identify agonists that induce oxidative stress. The cytotoxicity of the Tox21 compound library against the CRE-bla cell line was tested in parallel by measuring the cell viability using CellTiter-Glo assay (Promega, Madison, WI) in the same wells.
Tox21 Assay Protocol Summary:
CRE-bla Hek 293T cells were suspended in assay medium (DMEM containing 10% dialyzed FBS, 0.1 mM NEAA, 1 mM sodium pyruvate and 25 mM HEPES) and dispensed at 2,000 cells/5 uL /well into 1536-well black wall/clear bottom plates using a Multidrop Combi (ThermoFisher Scientific, Waltham, MA) dispenser. After the assay plates were incubated at 37 C/5% CO2 for 18 hrs, 23 nL of compounds dissolved in DMSO, positive controls or DMSO only was transferred to the assay plate by a pintool workstation (Kalypsys, San Diego, CA). After the plates were incubated at 37 C/5% CO2 for 3 hrs, 1 uL of LiveBLAzer B/G FRET substrate (Invitrogen, Carlsbad, CA) was added to each well using Bioraptr Flying Reagent Dispenser (FRD, Aurora Discovery, San Diego, CA). The plates were incubated at room temperature for 2 h, then fluorescence intensities were measured using an Envision plate reader (PerkinElmer, Shelton, CT) at Excitation 405nm, Emission 460nm and 530nm. The % activity was determined from the ratio of 460nm/530nm. For cell viability readout that measures cytotoxicity, 4 uL /well of CellTiter-Glo reagent was added into the assay plates using Bioraptr FRD. After 30 min incubation at room temperature, the luminescence intensity in the assay plates was measured using a ViewLux (PerkinElmer, Shelton, CT) plate reader.
For the molecule `N[C@@H](Cc1ccc(N(CCCl)CCCl)cc1)C(=O)O`, the Potency entry is “inactive”.

Consider `O=CC=O`, for which the “activity change, negative = cytotoxicity” value was 21% (inactive). `CCC(C)(C)C(=O)OC1=C(c2ccc(Cl)cc2Cl)C(=O)OC12CCCCC2`: the “activity change, negative = cytotoxicity” value was 15.8% (inactive). In the case of `COC(=O)Nc1cccc(OC(=O)Nc2cccc(C)c2)c1`, the Potency result is “inactive”.

`FC(F)(F)c1cccc(C2=CCN(CCc3ccc4ccccc4c3)CC2)c1`: the “activity change, negative = cytotoxicity” value is -29.8% [at 42.5 µM] (inactive).

`NC(=S)Nc1ccccc1`: the “activity change, negative = cytotoxicity” value was 8.38% (inactive). On to `CCCOC(=O)c1ccccc1C(=O)OCCC`, for which the Potency result is “inactive”. For `O=[N+]([O-])c1ccc(Cl)c(Cl)c1`, the “activity change, negative = cytotoxicity” value is -2.37% (inactive). As for `c1ccc2c(c1)[nH]c1cnccc12`, the “activity change, negative = cytotoxicity” value was -0.417% (inactive). On to `ClC(Br)Br`, for which the “activity change, negative = cytotoxicity” value was 4.37% (inactive). On to `ClC1C(Cl)C(Cl)C(Cl)C(Cl)C1Cl` (stereo not given), for which the Potency result was “inactive”. Take `ClC(Cl)=C(c1ccc(Cl)cc1)c1ccccc1Cl`: the “activity change, negative = cytotoxicity” value was -19% (inactive). In the case of `CN=C=O`, the “activity change, negative = cytotoxicity” value is 19.8% (inactive). With `CCCCCCCCn1cc[n+](C)c1`, the “activity change, negative = cytotoxicity” value was -16.3% (inactive).

For the molecule `Clc1ccc(C(c2ccc(Cl)cc2)C(Cl)Cl)cc1`, the Potency was 62.1 µM (active). On to `CCC[N+]1(C)CCCCC1`, for which the Potency entry is “inactive”. As to `CC(C)NC(C)C`, the Potency result was “inactive”. For `CC(C)NCC(O)c1ccc(N)c(C#N)c1` (stereo not given), the “activity change, negative = cytotoxicity” value is -11.8% [at 42.5 µM] (inactive).

Regarding `O=C(NC(=O)c1cc(F)c(F)cc1Cl)Nc1cc(F)ccc1N1CCC(C(=O)O)CC1`, the “activity change, negative = cytotoxicity” value was 1.66% [at 42.5 µM] (inactive). With `CCCN(CCC)CCc1c[nH]c2ccccc12`, the “activity change, negative = cytotoxicity” value is -2.15% (inactive). In the case of `CNP(=O)(OC)Oc1ccc(C(C)(C)C)cc1Cl` (stereo not given), the “activity change, negative = cytotoxicity” value is -0.321% (inactive). With `C=CC(=O)OCCO`, the Potency result is “inactive”. As to `COP(=S)(OC)Oc1c(Cl)cc(C)cc1Cl`, the “activity change, negative = cytotoxicity” value is 3.43% (inactive). For the molecule `CC(C)N(C(=O)SCC(Cl)=C(Cl)Cl)C(C)C`, the Potency result is “inactive”.

Take `CSC1=N[C@@](C)(c2ccccc2)C(=O)N1Nc1ccccc1`: the “activity change, negative = cytotoxicity” value is -2.93% (inactive). Consider `CC1=C(C(=O)Nc2ccccc2)S(=O)(=O)CCO1`, for which the “activity change, negative = cytotoxicity” value was -0.645% (inactive). On to `CN1CCC(O)(c2ccc(F)cc2)C(C(=O)c2ccc(F)cc2)C1` (stereo not given), for which the “activity change, negative = cytotoxicity” value is 10.6% [at 42.5 µM] (inactive). As to `CCc1ccccc1C`, the “activity change, negative = cytotoxicity” value was 6.07% (inactive).

On to `C=CC(=O)OCC(CC)(COC(=O)C=C)COC(=O)C=C`, for which the “activity change, negative = cytotoxicity” value was 14.5% (inactive). With `ClCc1ccccc1`, the “activity change, negative = cytotoxicity” value was -3.87% (inactive). For `Nc1ccc(Cc2ccc(N)cc2)cc1`, the Potency result was “inactive”. Consider `CCCCCCCCOC(=O)c1ccc(C(=O)OCCCCCCCC)c(C(=O)OCCCCCCCC)c1`, for which the “activity change, negative = cytotoxicity” value was 6.75% (inactive). Turning to `CC(c1ccc(O)cc1)(c1ccc(O)cc1)c1ccc(O)cc1`, the “activity change, negative = cytotoxicity” value is 14.8% (inactive). Consider `C=C(C)[C@H]1CN[C@H](C(=O)O)[C@H]1CC(=O)O`, for which the “activity change, negative = cytotoxicity” value is -0.614% [at 42.5 µM] (inactive).

Take `Nc1cc(Cl)ccc1Cl`: the “activity change, negative = cytotoxicity” value was -0.903% (inactive). Consider `COCC(C)N(C(=O)CCl)c1c(C)csc1C` (stereo not given), for which the “activity change, negative = cytotoxicity” value is -10.9% (inactive).

Consider `O=[N+]([O-])c1ccc(Oc2ccc(Cl)cc2Cl)cc1`, for which the Potency result is “inactive”. Consider `O=C1C[C@@H]2OCC=C3CN4CC[C@]56c7ccccc7N1[C@H]5[C@H]2[C@H]3C[C@H]46`, for which the “activity change, negative = cytotoxicity” value is 2.89% [at 42.5 µM] (inactive).

Take `S=C=NCc1ccccc1`: the “activity change, negative = cytotoxicity” value is -7.09% (inactive). For the molecule `O=[N+]([O-])c1ccc(F)c([N+](=O)[O-])c1`, the “activity change, negative = cytotoxicity” value is -11.5% (inactive).
